{
  "source": "PubChem BioAssay (NCI)",
  "note": "The panel holds about 79,000 compounds, 15% with a hit somewhere; the sample as a whole holds those more often. A number with no mark means an inactive call. Activity calls are given as the source filed them. No stated cut-off is given here; in the data, active means growth inhibition above about 70%; inactive means the rest. Where a SMILES comes first, the peptide text is derived from it. [ ]: non-standard residue; d: D form. ξ: configuration not given here. ξD = NC(CC(=O)O)C(=O)O",
  "data": [
    {"test": "NCI Yeast Anticancer Drug Screen. Data for the cln2 rad14 strain (AID 165);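 further: 0% = growth equal to vehicle treated cultures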", "conditions": "S. cerevisiae cln2 rad14 strain, at 50.0 µM, hits give high values", "in_short": "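Test compounds were added to cln2 rad14 yeast cultures; inhibition of growth was then determined by comparison with vehicle treatment.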", "values": [
      {"smiles": "COC(=O)c1nc(=S)[nH]c(C(=O)OC)c1C(=O)c1ccc(Cl)c(Cl)c1", "growth inhibition": "98.5% (active)"},
      {"smiles": "NC(=Nc1nc(-c2ccccn2)cc2ccccc12)c1ccccn1", "growth inhibition": "68.6%"},
      {"smiles": "Cc1nc(Sc2nc3ccc([N+](=O)[O-])cc3s2)sc1C", "growth inhibition": "46%"},
      {"smiles": "NC(=S)Nc1ccc2c(c1)Cc1ccccc1-2", "growth inhibition": "23.4%"},
      {"smiles": "CN(C)CCN(C)CC(C)(C)C(=O)/C=C/c1ccc(Cl)c(Cl)c1", "growth inhibition": "8.2%"},
      {"smiles": "CCCCCCCCCCCCCCCc1ccc(C(=O)C[n+]2ccccc2)cc1", "growth inhibition": "54%"},
      {"smiles": "O=C(CCl)N(c1ccccc1)c1ccccc1", "growth inhibition": "68.5%"},
      {"smiles": "CCOC(=O)C1=C(C(=O)c2ccccc2)C(c2cccc([N+](=O)[O-])c2)C(C(=O)c2ccccc2)=C(C(=O)OCC)N1", "growth inhibition": "17%"},
      {"smiles": "CCN1CCCC(Nc2cc(C)nc(/N=C(/N)Nc3ccc(Cl)c(Cl)c3)n2)C1", "note": "(stereo not drawn)", "growth inhibition": "82.7% (active)"},
      {"smiles": "CCc1cnc2ccccc2c1/C=C/c1ccc(N(C)C)cc1", "growth inhibition": "93.1% (active)"},
      {"smiles": "O=[N+]([O-])c1ccc2c(c1)Cc1ccccc1-2", "growth inhibition": "-13.5%"},
      {"smiles": "Fc1ccc(NCCS)cc1", "growth inhibition": "60.2%"},
      {"smiles": "CCCCC(C=O)(C=C=C(C)C)CC", "note": "(stereo not drawn)", "growth inhibition": "36.4%"},
      {"smiles": "CN(C)c1ccc(/C=C/c2cc[n+](C)c(/C=C/c3ccc(N(C)C)cc3)c2)cc1", "growth inhibition": "92.8% (active)"},
      {"smiles": "COc1cc([C@@H]2c3cc4c(cc3[C@H](OC3OC5COC(c6ccccc6)OC5C(O)C3O)[C@H]3COC(=O)[C@H]23)OCO4)cc(OC)c1OC", "note": "(stereo partly drawn)", "growth inhibition": "63%"},
      {"smiles": "OC(c1cc(-c2ccc(Cl)cc2)nc2c(Cl)cccc12)C1CCCCN1", "note": "(stereo not drawn)", "growth inhibition": "99% (active)"},
      {"smiles": "CSc1nc(C)c(C(=O)CCN2CCN(c3ccccn3)CC2)s1", "growth inhibition": "43.4%"},
      {"smiles": "Cc1cc(C(=O)c2ccc(Cl)cc2)ccc1O", "growth inhibition": "46%"},
      {"smiles": "O=C(c1ccccc1)C(Br)C(Br)c1ccccc1", "note": "(stereo not drawn)", "growth inhibition": "39.8%"},
      {"smiles": "CCCCCCN(CCCCCC)CCCNc1nccc2ccccc12", "growth inhibition": "56.5%"},
      {"smiles": "CCCCCCCCCCCC[S+](C)CC(=O)[O-]", "note": "(stereo not drawn)", "growth inhibition": "72% (active)"},
      {"smiles": "COC(=O)C(=[N+]=[N-])C(=O)c1ccc([N+](=O)[O-])o1", "growth inhibition": "98.5% (active)"},
      {"smiles": "Cc1c(O)ccc(SC#N)c1C", "growth inhibition": "84% (active)"},
      {"smiles": "Oc1c(Cl)cc(Cl)cc1C(c1cc(Cl)cc(Cl)c1O)C(Cl)(Cl)Cl", "growth inhibition": "98.7% (active)"},
      {"smiles": "CCCCCCCCCCCCNCCCc1ccccc1", "growth inhibition": "98.8% (active)"},
      {"smiles": "Nc1ccc(C(=O)/C=C/c2ccccc2)cc1", "growth inhibition": "8.95%"},
      {"smiles": "NCC(=O)NC(CC(=O)O)C(=O)O", "note": "(stereo not drawn) (H-Gly-[ξD]-OH)", "growth inhibition": "1.05%"},
      {"smiles": "CN(C)c1ccc(C(=C2C=CC(=[N+](C)C)C=C2)c2ccc(N(C)C)cc2)cc1", "growth inhibition": "87.2% (active)"},
      {"smiles": "O=C1c2ccccc2Cc2cccc(Cl)c21", "growth inhibition": "17.4%"},
      {"smiles": "O=C/C=C/c1ccc([N+](=O)[O-])cc1", "growth inhibition": "46.7%"},
      {"smiles": "O=C1c2ccccc2C(=O)c2c(O)c(Cl)cc(O)c21", "growth inhibition": "-55.6%"},
      {"smiles": "CN1CSC(=S)N(Cc2ccccc2)C1", "growth inhibition": "21.2%"},
      {"smiles": "CC(O)C(O)C(O)C(O)C(O)C(=O)NNc1ccccc1", "note": "(stereo not drawn)", "growth inhibition": "13.5%"},
      {"smiles": "Cn1c(COC(=O)NC2CCCCC2)c(COC(=O)NC2CCCCC2)c2ccc3cc(Cl)c(Cl)cc3c21", "growth inhibition": "49.2%"},
      {"smiles": "NC(=S)N/N=C\\c1nccc2c(N)cccc12", "growth inhibition": "36.4%"},
      {"smiles": "Oc1cc(Cl)ccc1Cc1ccc(Cl)cc1O", "growth inhibition": "99.5% (active)"},
      {"smiles": "CCCCCCCCCCCC(=O)OC(C)C(=O)NCCCC", "note": "(stereo not drawn)", "growth inhibition": "26.4%"},
      {"smiles": "CCC(=O)c1cc([N+](=O)[O-])c(Br)s1", "growth inhibition": "98.8% (active)"},
      {"smiles": "OC(Cc1cc(CC(O)(C(F)(F)F)C(F)(F)F)nc(CC(O)(C(F)(F)F)C(F)(F)F)c1)(C(F)(F)F)C(F)(F)F", "growth inhibition": "97.8% (active)"}
    ]},
    {"test": "NCI Yeast Anticancer Drug Screen. Data for the bub3 strain (AID 167)", "conditions": "S. cerevisiae bub3 mutant strain, at 5.0 µM (retest, dose inferred, filed as 0.5), hits give high values", "in_short": "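Compounds were applied to a genetically altered yeast strain carrying a cell-cycle control defect. Growth inhibition was scored against vehicle-treated controls.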", "values": [
      {"smiles": "COC(=O)c1nc(=S)[nH]c(C(=O)OC)c1C(=O)c1ccc(Cl)c(Cl)c1", "growth inhibition": "0%"},
      {"smiles": "NC(=Nc1nc(-c2ccccn2)cc2ccccc12)c1ccccn1", "growth inhibition": "73% (active)"},
      {"smiles": "Cc1nc(Sc2nc3ccc([N+](=O)[O-])cc3s2)sc1C", "growth inhibition": "-12%"},
      {"smiles": "NC(=S)Nc1ccc2c(c1)Cc1ccccc1-2", "growth inhibition": "0%"},
      {"smiles": "CN(C)CCN(C)CC(C)(C)C(=O)/C=C/c1ccc(Cl)c(Cl)c1", "growth inhibition": "6%"},
      {"smiles": "CCCCCCCCCCCCCCCc1ccc(C(=O)C[n+]2ccccc2)cc1", "growth inhibition": "28%"},
      {"smiles": "O=C(CCl)N(c1ccccc1)c1ccccc1", "growth inhibition": "8%"},
      {"smiles": "CCOC(=O)C1=C(C(=O)c2ccccc2)C(c2cccc([N+](=O)[O-])c2)C(C(=O)c2ccccc2)=C(C(=O)OCC)N1", "growth inhibition": "-7%"},
      {"smiles": "CCN1CCCC(Nc2cc(C)nc(/N=C(/N)Nc3ccc(Cl)c(Cl)c3)n2)C1", "note": "(stereo not drawn)", "growth inhibition": "29%"},
      {"smiles": "CCc1cnc2ccccc2c1/C=C/c1ccc(N(C)C)cc1", "growth inhibition": "21%"},
      {"smiles": "O=[N+]([O-])c1ccc2c(c1)Cc1ccccc1-2", "growth inhibition": "0%"},
      {"smiles": "Fc1ccc(NCCS)cc1", "growth inhibition": "10%"},
      {"smiles": "CCCCC(C=O)(C=C=C(C)C)CC", "note": "(stereo not drawn)", "growth inhibition": "-13%"},
      {"smiles": "CN(C)c1ccc(/C=C/c2cc[n+](C)c(/C=C/c3ccc(N(C)C)cc3)c2)cc1", "growth inhibition": "96% (active)"},
      {"smiles": "COc1cc([C@@H]2c3cc4c(cc3[C@H](OC3OC5COC(c6ccccc6)OC5C(O)C3O)[C@H]3COC(=O)[C@H]23)OCO4)cc(OC)c1OC", "note": "(stereo partly drawn)", "growth inhibition": "5%"},
      {"smiles": "OC(c1cc(-c2ccc(Cl)cc2)nc2c(Cl)cccc12)C1CCCCN1", "note": "(stereo not drawn)", "growth inhibition": "28%"},
      {"smiles": "CSc1nc(C)c(C(=O)CCN2CCN(c3ccccn3)CC2)s1", "growth inhibition": "-1%"},
      {"smiles": "Cc1cc(C(=O)c2ccc(Cl)cc2)ccc1O", "growth inhibition": "-3%"},
      {"smiles": "O=C(c1ccccc1)C(Br)C(Br)c1ccccc1", "note": "(stereo not drawn)", "growth inhibition": "22%"},
      {"smiles": "CCCCCCN(CCCCCC)CCCNc1nccc2ccccc12", "growth inhibition": "5%"},
      {"smiles": "CCCCCCCCCCCC[S+](C)CC(=O)[O-]", "note": "(stereo not drawn)", "growth inhibition": "19%"},
      {"smiles": "COC(=O)C(=[N+]=[N-])C(=O)c1ccc([N+](=O)[O-])o1", "growth inhibition": "6%"},
      {"smiles": "Cc1c(O)ccc(SC#N)c1C", "growth inhibition": "-3%"},
      {"smiles": "Oc1c(Cl)cc(Cl)cc1C(c1cc(Cl)cc(Cl)c1O)C(Cl)(Cl)Cl", "growth inhibition": "-2%"},
      {"smiles": "CCCCCCCCCCCCNCCCc1ccccc1", "growth inhibition": "99% (active)"},
      {"smiles": "Nc1ccc(C(=O)/C=C/c2ccccc2)cc1", "growth inhibition": "5%"},
      {"smiles": "NCC(=O)NC(CC(=O)O)C(=O)O", "note": "(stereo not drawn) (H-Gly-[ξD]-OH)", "growth inhibition": "9%"},
      {"smiles": "CN(C)c1ccc(C(=C2C=CC(=[N+](C)C)C=C2)c2ccc(N(C)C)cc2)cc1", "growth inhibition": "99% (active)"},
      {"smiles": "O=C1c2ccccc2Cc2cccc(Cl)c21", "growth inhibition": "1%"},
      {"smiles": "O=C/C=C/c1ccc([N+](=O)[O-])cc1", "growth inhibition": "17%"},
      {"smiles": "O=C1c2ccccc2C(=O)c2c(O)c(Cl)cc(O)c21", "growth inhibition": "4%"},
      {"smiles": "CN1CSC(=S)N(Cc2ccccc2)C1", "growth inhibition": "25%"},
      {"smiles": "CC(O)C(O)C(O)C(O)C(O)C(=O)NNc1ccccc1", "note": "(stereo not drawn)", "growth inhibition": "29%"},
      {"smiles": "Cn1c(COC(=O)NC2CCCCC2)c(COC(=O)NC2CCCCC2)c2ccc3cc(Cl)c(Cl)cc3c21", "growth inhibition": "15%"},
      {"smiles": "NC(=S)N/N=C\\c1nccc2c(N)cccc12", "growth inhibition": "0%"},
      {"smiles": "Oc1cc(Cl)ccc1Cc1ccc(Cl)cc1O", "growth inhibition": "99% (active)"},
      {"smiles": "CCCCCCCCCCCC(=O)OC(C)C(=O)NCCCC", "note": "(stereo not drawn)", "growth inhibition": "-1%"},
      {"smiles": "CCC(=O)c1cc([N+](=O)[O-])c(Br)s1", "growth inhibition": "100% (active)"},
      {"smiles": "OC(Cc1cc(CC(O)(C(F)(F)F)C(F)(F)F)nc(CC(O)(C(F)(F)F)C(F)(F)F)c1)(C(F)(F)F)C(F)(F)F", "growth inhibition": "-15%"}
    ]}
  ]
}
